Assay results taken from PubChem BioAssay.
Activity calls are given as the source filed them. Unless noted, the rule behind the calls is not given here.

Assays:
[1] = tested on: XIP peptide (Xip251-270) binding; test: XIP fragment 251-270 binding compounds – biochemical, small-molecule microarray, fluorescence 635/667 nm, 0.1 µg/mL protein, primary screen (AID 1182); conditions: fluorescent protein binding, 635 nm, higher = more signal, called active from +8 up or from −8 down
XIP peptide (Xip251-270) = test: compounds binding XIP fragment 251-270 – biochemical, small-molecule microarray, fluorescence 635/667 nm, 0.5 µg/mL protein, primary screen (AID 1183); conditions: fluorescence 635 nm, higher = more signal
[2] = blood-stage malaria parasite viability loss – strain 3D7, DAPI fluorescence, 100 nL, primary screen (AID 1184);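 note: parasites grown inside human red blood cells in medium with human serum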; conditions: P. falciparum 3D7 growth, 3 d, higher = more signal
[3] = biological target: Homeobox protein Hox-A13 (Mus musculus) (UniProt Q62424); test: disruptors of Hoxa13 oligonucleotide interaction – biochemical, fluorescence polarization, labeled oligonucleotide, primary screen (AID 1185); conditions: Hoxa13:DNA binding, 15 min, higher = more signal, called active from +8 up or from −8 down
Sequence of Homeobox protein Hox-A13 (Mus musculus) (Q62424 whole entry, looked up): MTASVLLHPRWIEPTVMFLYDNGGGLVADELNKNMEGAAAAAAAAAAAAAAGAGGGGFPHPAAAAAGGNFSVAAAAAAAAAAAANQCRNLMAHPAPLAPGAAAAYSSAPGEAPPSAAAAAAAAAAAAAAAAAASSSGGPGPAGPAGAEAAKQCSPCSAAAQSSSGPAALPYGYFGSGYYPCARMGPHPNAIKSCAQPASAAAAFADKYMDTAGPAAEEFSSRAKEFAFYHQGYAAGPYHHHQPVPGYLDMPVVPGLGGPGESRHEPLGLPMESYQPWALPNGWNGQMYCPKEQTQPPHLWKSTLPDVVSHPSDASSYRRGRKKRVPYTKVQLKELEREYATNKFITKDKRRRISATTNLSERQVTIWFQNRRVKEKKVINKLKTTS

[4] = blockers of DNA damage checkpoint Chk1 activation – imaging, HeLa, hydroxyurea, phospho-Chk1 antibody, percent positive cells, primary screen (AID 1186); conditions: hydroxyurea-induced phospho-Chk1 immunofluorescence imaging, higher = more signal
[5] = blockers of DNA damage checkpoint Chk1 activation – imaging, HeLa, hydroxyurea, phospho-Chk1 nuclear intensity, primary screen (AID 1187); conditions: hydroxyurea-induced phospho-Chk1 immunofluorescence imaging, higher = more signal

Structure (SMILES) | composite z-score [1] | composite z-score (XIP peptide (Xip251-270)) | z-score [2] | z-score [3] | z-score [4] | z-score [5]
CN(C)CCCCCCNC(=O)[C@@H]1C[C@@H]2C(=O)N3CCC[C@H]3C(=O)N2[C@@H]1c1cccc(OCCO)c1 | 2.52 (inactive) | 0.872 | 0.517 | -2.94 (inactive) | 0.0537 (inactive) | -0.055 (inactive)
COCCOC(=O)N1C(=O)[C@@]2(c3cc(C#CC4=CCCCC4)ccc31)[C@H](c1ccccc1OCCO)N1[C@H](c3ccccc3)[C@H](c3ccccc3)OC(=O)[C@H]1[C@@H]2C(=O)N1CCN(c2ncccn2)CC1 | 0.735 (inactive) | 0.55 | -1.86 | 1.02 (inactive) | -0.333 (inactive) | -0.385 (inactive)
CCCNC(=O)[C@@]1(Sc2ccc(C)cc2)CC(=O)N(C2Cc3ccccc3C2)[C@@H]1c1ccc(CO)cc1I | 0.0241 (inactive) | 0.733 | 0.441 | -2.68 (inactive) | 0.34 (inactive) | 0.78 (inactive)
COCCOC(=O)N1C(=O)[C@@]2(c3cc(C#CC4(O)CCCCCC4)ccc31)[C@H](C(=O)N1CCc3cc(OC)c(OC)cc3C1)[C@H]1C(=O)O[C@H](c3ccccc3)[C@H](c3ccccc3)N1[C@@H]2c1ccc(OCCO)cc1 | 0.402 (inactive) | 0.62 | -2.25 | 2.15 (inactive) | -0.149 (inactive) | -0.247 (inactive)
C=CCNC(=O)[C@@H]1[C@H]2C(=O)O[C@H](c3ccccc3)[C@H](c3ccccc3)N2[C@H](c2ccccc2OCCO)[C@@]12C(=O)N(C(=O)OCCOC)c1ccc(C#CC3(O)CCCCCC3)cc12 | 0.99 (inactive) | 0.674 | -2.21 | -2.56 (inactive) | -0.0659 (inactive) | 0.294 (inactive)
C#Cc1cc2ccccc2oc1=O | 0.151 (inactive) | 0.35 | -0.744 | -1.51 (inactive) | 0.318 (inactive) | -0.6 (inactive)
CCOC(=O)C[C@H]1[C@H](OC(=O)c2ccc(C(=O)c3ccccc3)cc2)[C@@H](NC(=O)CC(C)C)c2cc(OCCCO)ccc2N1C(=O)c1ccccc1 | 0.786 (inactive) | 0.671 | 1.38 | -3.51 (inactive) | 0.309 (inactive) | -0.0385 (inactive)
C=C(COC)/C(=C/C[C@H](OC(=O)c1ccncc1)c1ccccc1OCCO)c1cc(C(=O)OC)ccc1OC | 0.0249 (inactive) | 0.12 | -2.95 | -4.91 (inactive) | 0.127 (inactive) | 0.0857 (inactive)
C#CCN(Cc1ccccc1Br)[C@H](/C=C/c1ccccc1)[C@@H](O)Cc1ccccc1 | -0.368 (inactive) | -0.115 | -0.717 | -0.384 (inactive) | -0.162 (inactive) | 0.103 (inactive)
COc1ccc(CCNC(=O)[C@@]2(Sc3ccc(C)cc3)CC(=O)N(Cc3ccccc3C(F)(F)F)[C@@H]2c2ccc(CO)cc2I)cc1 | 0.232 (inactive) | 0.853 | -0.77 | -2.7 (inactive) | 0.17 (inactive) | 0.68 (inactive)
CS(=O)(=O)CCOC(=O)C1=CC(CCCO)=CC(c2ccc(CN3CCCC3)cc2)N(Cc2sc3ccccc3c2Cl)C=C1C(=O)OCCS(C)(=O)=O (centres undefined) | 0.814 (inactive) | 0.746 | -3.03 | 1.07 (inactive) | 0.316 (inactive) | 0.969 (inactive)
C=CCOC(=O)[C@@]1(Cc2ccccc2)C[C@H]2CO[C@H](c3ccc(OC)cc3)N2C1=O | -0.373 (inactive) | -0.0614 | -0.829 | -3.45 (inactive) | -0.0248 (inactive) | -0.386 (inactive)
COCCOC(=O)N1C(=O)[C@@]2(c3cc(C#CC4(O)CCCCCC4)ccc31)[C@H](C(=O)Nc1nc3ccccc3s1)[C@H]1C(=O)O[C@H](c3ccccc3)[C@H](c3ccccc3)N1[C@@H]2c1ccc(O)cc1 | 0.479 (inactive) | 0.817 | 0.219 | -1.09 (inactive) | -0.205 (inactive) | 0.0486 (inactive)
CCOC(=O)C[C@H]1[C@H](OC(=O)c2cc3ccccc3oc2=O)[C@@H](NC(=O)c2ccccc2)c2cc(OCCCO)ccc2N1C(=O)c1ccccc1 | -0.0879 (inactive) | 0.283 | -1.66 | -1.56 (inactive) | 0.171 (inactive) | -0.0272 (inactive)
[N-]=[N+]=NCc1ccccc1[C@H]1OC(c2ccc(OCCCO)cc2)=N[C@@]1(Cc1ccccc1N=[N+]=[N-])C(=O)NCC(O)CO (some centres undefined) | 0.665 (inactive) | 0.603 | -2.31 | -4.17 (inactive) | -0.266 (inactive) | 0.0665 (inactive)
CCCCC(=C=CC[C@H](O)c1ccc(OCCO)cc1)CCO | 0.0643 (inactive) | 0.256 | -1.17 | -4.31 (inactive) | -0.373 (inactive) | -0.317 (inactive)
COC(=O)[C@@]1(Cc2ccc(F)cc2)[C@H]2c3cc(C(=O)N4CCCC4)n(CCc4c[nH]c5ccccc45)c3C[C@H]2CN1C(=O)c1ccccc1 | 0.0236 (inactive) | 0.714 | -1.55 | -3.15 (inactive) | 0.916 (inactive) | 0.634 (inactive)

Structure (SMILES) | composite z-score [1] | composite z-score (XIP peptide (Xip251-270)) | z-score [2] | z-score [3] | z-score [4] | z-score [5]
CCN(CC)c1ccc(N2CC=CC34O[C@@H]5/C=C\CCCOC(=O)C5[C@H]3C(=O)N(C(C)CO)[C@@H]4C2=O)cc1 (some centres undefined) | -0.322 (inactive) | 0.213 | 0.226 | -5.97 (inactive) | 0.296 (inactive) | 0.804 (inactive)
CCCC=C(CCC)[C@@H](NC(=O)C(C)(C)C)c1ccc(C(=O)OC)cc1 | 0.158 (inactive) | -0.227 | -1.47 | -0.168 (inactive) | -0.75 (inactive) | -0.977 (inactive)
CC(C)C(CO)N1C(=O)[C@@H]2C3C(=O)OCCC/C=C\[C@H]3OC23C=CCN(c2ccc4ccccc4c2)C(=O)[C@@H]13 (some centres undefined) | 0.0076 (inactive) | 0.0118 | 0.674 | -6.34 (inactive) | 0.467 (inactive) | 0.516 (inactive)
Cc1ccc(S[C@]2(C(=O)NC(C)C)CC(=O)N(Cc3cc(C(F)(F)F)cc(C(F)(F)F)c3)[C@@H]2c2ccc(CO)cc2)cc1 | 0.706 (inactive) | 0.49 | -0.938 | -2.62 (inactive) | 0.0619 (inactive) | 0.116 (inactive)
O=C1OCCC=C[C@H]2OC34C=CCN(Cn5nnc6ccccc65)C(=O)[C@H]3N(CCCO)C(=O)[C@@H]4C12 (some centres undefined) | 2.05 (inactive) | -0.308 | -1.82 | -3.33 (inactive) | -0.628 (inactive) | -0.609 (inactive)
O=C(NCc1ccc(F)cc1)[C@H]1C[C@H]2C(=O)NCC(=O)N2[C@H]1c1ccc(O)cc1 | 0.981 (inactive) | 0.842 | -0.16 | -1.87 (inactive) | -0.339 (inactive) | -0.45 (inactive)
CN(C)c1ccc(C(O)C2C=CC3C(=O)NC(=O)C3N2Nc2ccccn2)cc1 (centres undefined) | -0.181 (inactive) | -0.0515 | 0.597 | -2.26 (inactive) | 0.431 (inactive) | 0.493 (inactive)
NCCCCCNC(=O)[C@@H]1C[C@@H]2C(=O)N[C@@H](CCCCN)C(=O)N2[C@@H]1c1ccc(O)cc1 | 0.439 (inactive) | 0.827 | -1.56 | 1.23 (inactive) | -0.484 (inactive) | -0.497 (inactive)
COc1ccc(C#Cc2ccc3c(c2)[C@]2(C(=O)N3)[C@H](C(=O)O)[C@H]3C(=O)O[C@H](c4ccccc4)[C@H](c4ccccc4)N3[C@@H]2c2ccc(O)cc2)cc1 | 1.14 (inactive) | -0.516 | -1.47 | -6.25 (inactive) | -0.366 (inactive) | -0.651 (inactive)
Cc1ccc(NN2C(C(O)c3c(F)cccc3Cl)C=CC3C(=O)N(C4CCCCC4)C(=O)C32)cc1 (centres undefined) | -0.391 (inactive) | 0.696 | -0.216 | -3.84 (inactive) | -0.0771 (inactive) | -0.369 (inactive)
O=C1C2C=CC(C(O)C3CC=CCC3)N(Nc3ccccc3)C2C(=O)N1c1ccccc1 (centres undefined) | 0.767 (inactive) | 0.748 | -0.653 | -3.25 (inactive) | 0.639 (inactive) | 0.201 (inactive)
COC(=O)[C@@]1(Cc2ccc(F)cc2)[C@H]2c3cc(C(=O)N(C)C)n(Cc4ccc(OC(F)(F)F)cc4)c3C[C@H]2CN1C(=O)c1ccccc1 | 0.342 (inactive) | -0.133 | 0.595 | -0.102 (inactive) | 0.233 (inactive) | 0.579 (inactive)
CCOC(=O)C[C@H]1[C@H](OC(=O)c2ccccc2-c2ccccc2)[C@@H](NC(=O)c2ccc3ccccc3n2)c2cc(OCCCO)ccc2N1C(=O)Cc1ccc(OC)cc1 | -0.0195 (inactive) | -0.203 | -1.64 | -2.31 (inactive) | 0.332 (inactive) | -0.135 (inactive)
CCCCC(O)C1C=CC2C(=O)N(C)C(=O)C2N1N(c1ccccc1)c1ccccc1 (centres undefined) | 0.289 (inactive) | 0.771 | 1.01 | -4.42 (inactive) | -0.0768 (inactive) | -0.691 (inactive)
CN1C(=O)C2C=CC(C(O)c3cccn3C)N(Nc3ccc([N+](=O)[O-])cc3[N+](=O)[O-])C2C1=O (centres undefined) | -0.438 (inactive) | -0.564 | 0.69 | -5.85 (inactive) | 0.769 (inactive) | 0.127 (inactive)
[N-]=[N+]=Nc1ccccc1C[C@@]1(C(=O)NCCN2CCOCC2)N=C(c2ccc(OCCCO)cc2)O[C@@H]1c1ccccc1N=[N+]=[N-] | 0.361 (inactive) | 0.846 | -2.49 | -5.26 (inactive) | -0.303 (inactive) | -0.523 (inactive)
COCCOC(=O)N1C(=O)[C@@]2(c3cc(C#CCCO)ccc31)[C@H](c1ccc(OCCO)cc1)N1[C@H](c3ccccc3)[C@H](c3ccccc3)OC(=O)[C@H]1[C@@H]2C(=O)Nc1nc2ccccc2s1 | 0.514 (inactive) | 0.509 | 0.335 | 0.838 (inactive) | -0.0639 (inactive) | -0.355 (inactive)
